Reference: article PMC4336329 (PLoS ONE, 2015)
The campaign covered roughly 310,000 compounds. About 14,000 (4.5%) showed an effect of 50% or more. The effect is printed as a negative number. For the sample, strong results were picked, then their nearest neighbours and some compounds at random.
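Also: peak tail current of the secondary pulse compared with the same well before compound.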

The compounds below were run against human ether-à-go-go-related gene (hERG) potassium channel (human, UniProt Q12809) (assay: primary screen, population patch clamp on CHO cells stably expressing hERG; higher = less effect of the substance).
human ether-à-go-go-related gene (hERG) potassium channel, sequence (Q12809 whole entry, looked up): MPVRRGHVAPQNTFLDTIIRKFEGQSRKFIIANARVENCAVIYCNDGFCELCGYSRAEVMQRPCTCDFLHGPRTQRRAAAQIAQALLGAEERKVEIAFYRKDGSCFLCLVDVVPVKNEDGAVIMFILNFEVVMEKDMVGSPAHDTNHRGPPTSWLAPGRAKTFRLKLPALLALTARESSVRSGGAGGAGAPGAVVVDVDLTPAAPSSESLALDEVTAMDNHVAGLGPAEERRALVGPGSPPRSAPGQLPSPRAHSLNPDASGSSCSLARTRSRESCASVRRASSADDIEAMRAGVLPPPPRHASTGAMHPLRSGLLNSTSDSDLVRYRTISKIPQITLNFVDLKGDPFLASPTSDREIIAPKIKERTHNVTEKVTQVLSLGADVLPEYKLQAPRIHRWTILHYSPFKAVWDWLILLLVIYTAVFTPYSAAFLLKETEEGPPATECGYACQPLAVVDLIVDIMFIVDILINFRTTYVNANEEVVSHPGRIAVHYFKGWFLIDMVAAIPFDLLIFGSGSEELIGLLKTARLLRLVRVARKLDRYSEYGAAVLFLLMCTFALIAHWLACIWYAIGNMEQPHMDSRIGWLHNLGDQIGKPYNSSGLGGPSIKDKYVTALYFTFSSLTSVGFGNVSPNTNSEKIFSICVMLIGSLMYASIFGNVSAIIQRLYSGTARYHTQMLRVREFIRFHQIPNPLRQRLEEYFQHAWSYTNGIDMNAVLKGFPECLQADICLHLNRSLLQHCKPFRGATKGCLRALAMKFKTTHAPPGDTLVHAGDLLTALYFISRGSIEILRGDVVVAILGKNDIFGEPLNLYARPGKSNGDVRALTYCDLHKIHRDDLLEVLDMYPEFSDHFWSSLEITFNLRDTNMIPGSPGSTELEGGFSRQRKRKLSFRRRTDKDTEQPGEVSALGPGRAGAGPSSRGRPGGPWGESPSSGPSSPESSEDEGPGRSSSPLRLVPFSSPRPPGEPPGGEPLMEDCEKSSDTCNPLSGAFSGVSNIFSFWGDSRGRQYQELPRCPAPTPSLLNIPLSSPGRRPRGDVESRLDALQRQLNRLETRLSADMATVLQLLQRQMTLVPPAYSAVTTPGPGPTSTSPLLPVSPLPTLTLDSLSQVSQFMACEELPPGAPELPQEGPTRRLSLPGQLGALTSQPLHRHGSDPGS
In the case of COC(=O)c1[nH]c2cccc(OC)c2c1NC(=O)CN1CC2(C)CC1CC(C)(C)C2 (stereo not drawn), the “hERG current change (%, negative = inhibition) at 10uM” value is reported as 9.92%. NC(=O)c1cccnc1Nc1ccccc1F was tested, and the “hERG current change (%, negative = inhibition) at 10uM” value was 0.0995%. For C[N+]1(C)CCC(OC(=O)C(c2ccccc2)c2ccccc2)CC1.[I-], the “hERG current change (%, negative = inhibition) at 10uM” value was 1.2%. CN=CC1=C(O)c2ccccc2C1=O was tested, and the “hERG current change (%, negative = inhibition) at 10uM” value was 14.7%. COc1ccccc1NC(=O)CSc1nc2nccnc2c(=O)n1Cc1cccs1 was tested, and the “hERG current change (%, negative = inhibition) at 10uM” value was -69.9%. With Nc1c(NCCc2ccccc2)c2ccccc2oc1=O the “hERG current change (%, negative = inhibition) at 10uM” value was -11.9%. With CCOC(=O)C1CCCN(c2c(Nc3ccc(C)c(C)c3)c(=O)c2=O)C1 (stereo not drawn) the “hERG current change (%, negative = inhibition) at 10uM” value was -25.1%. With CCCCc1nc(NCCO)c(C#N)c2c1CCCC2 the “hERG current change (%, negative = inhibition) at 10uM” value was -15.7%. CCOc1cc(/C=C/C(=O)N(CC)CC(=O)NCc2cccs2)cc(Cl)c1OC was tested, and the “hERG current change (%, negative = inhibition) at 10uM” value was -27.7%. For CN(CC(=O)Nc1ccccc1C(F)(F)F)C(=O)c1cc2c(s1)CCCCC2, the “hERG current change (%, negative = inhibition) at 10uM” value was -29.2%. With Cc1ccc(N(C(=O)CNC(=O)c2ccco2)C(C(=O)NC2CCCCC2)c2cccnc2)c(C)c1 (stereo not drawn) the “hERG current change (%, negative = inhibition) at 10uM” value was -71.9%. With C/C(=N\O)c1ccc2c3ccccc3n(C)c2c1 the “hERG current change (%, negative = inhibition) at 10uM” value was 25.3%. In the case of CC1(c2ccc(OC(F)F)cc2)NC(=O)N(CC(=O)Nc2ccccc2)C1=O (stereo not drawn), the “hERG current change (%, negative = inhibition) at 10uM” value is reported as -51.3%. COc1ccc(-c2nnc(SCCC(=O)O)n2C)cc1OC was tested, and the “hERG current change (%, negative = inhibition) at 10uM” value was -6.37%. With Cc1[nH]c2ccccc2c1C(=O)COC(=O)c1ccc[n+]([O-])c1 the “hERG current change (%, negative = inhibition) at 10uM” value was 0.499%. For COCCn1c(SCC(=O)N2CCOCC2)nnc1-c1ccncc1, the “hERG current change (%, negative = inhibition) at 10uM” value was -7.01%. O=c1c(C=NCCN2CCNCC2)c(-c2ccccc2)[nH]n1-c1ccc([N+](=O)[O-])cc1 was tested, and the “hERG current change (%, negative = inhibition) at 10uM” value was -66.4%. For CCSc1ccccc1C(=O)N1CCN(c2ccc([N+](=O)[O-])cc2)CC1, the “hERG current change (%, negative = inhibition) at 10uM” value was -79.4%. For CC(C)CCNC(=O)C12CN(Cc3ccccc3)CC1C(c1ccc([N+](=O)[O-])cc1)=NO2 (stereo not drawn), the “hERG current change (%, negative = inhibition) at 10uM” value was -53.1%. With Cc1ccc(C)c(Cn2c(=O)n(CCCC(=O)NCc3ccco3)c(=O)c3ccccc32)c1 the “hERG current change (%, negative = inhibition) at 10uM” value was 0.892%. With COc1cccc(NC(=S)N2CCC(NC(=O)c3ccco3)CC2)c1 the “hERG current change (%, negative = inhibition) at 10uM” value was -11%. O=C(COc1ncnc2ccc(Br)cc12)NC1CCCC1 was tested, and the “hERG current change (%, negative = inhibition) at 10uM” value was 2.91%. C=CCN1C(=O)/C(=C/C=C2/N(CC)c3ccc(S(=O)(=O)N(C)C)cc3N2CC)SC1=S was tested, and the “hERG current change (%, negative = inhibition) at 10uM” value was -56%. For O=C(Nc1ncccc1O)c1ccc(Cl)c(S(=O)(=O)N2CCCCCC2)c1, the “hERG current change (%, negative = inhibition) at 10uM” value was -61%. In the case of Nn1c(N2CCCCC2)nc2ccccc21, the “hERG current change (%, negative = inhibition) at 10uM” value is reported as 6.16%. In the case of COc1ccc(C)cc1S(=O)(=O)Nc1ccc(F)cc1, the “hERG current change (%, negative = inhibition) at 10uM” value is reported as -1.24%. Cl.N=c1sccn1CC(=O)Nc1ccc(S(=O)(=O)N2CCOCC2)cc1 was tested, and the “hERG current change (%, negative = inhibition) at 10uM” value was -5.32%. For O=C(Nc1ccccc1N1CCN(C(=O)c2ccc(Cl)cc2)CC1)c1ccc(Br)cc1, the “hERG current change (%, negative = inhibition) at 10uM” value was -41.5%. Cc1ccc(-c2csc(NC(=O)c3ccccc3Cl)c2C(=O)O)cc1 was tested, and the “hERG current change (%, negative = inhibition) at 10uM” value was 20.8%. COc1cccc(CN2CCN(CC#Cc3ccccc3)CC2CCO)c1 (stereo not drawn) was tested, and the “hERG current change (%, negative = inhibition) at 10uM” value was -30.6%. For Cc1nn(C(C)C(=O)N2CCc3ccccc32)c(C)c1[N+](=O)[O-] (stereo not drawn), the “hERG current change (%, negative = inhibition) at 10uM” value was 10%. COC(=O)c1ccc(CSc2ccc3nnc(-c4ccc(OC)cc4)n3n2)o1 was tested, and the “hERG current change (%, negative = inhibition) at 10uM” value was -44.2%. Cc1c(C)n2c(SCC(=O)NC3CCCCC3)nnc2[nH]c1=O was tested, and the “hERG current change (%, negative = inhibition) at 10uM” value was -8.13%. In the case of Cc1nc2ccc(NC(=O)c3nn(CC(C)C)c(=O)c4ccccc34)cc2s1, the “hERG current change (%, negative = inhibition) at 10uM” value is reported as -26%. In the case of CCC(C)(C)n1nnnc1C(c1ccccc1)N1CCN(Cc2ccccc2)CC1 (stereo not drawn), the “hERG current change (%, negative = inhibition) at 10uM” value is reported as -32%. For COc1ccc(CN(CC(=O)NCc2ccc(F)cc2)C(=O)CCC(=O)Nc2ccccn2)cc1, the “hERG current change (%, negative = inhibition) at 10uM” value was -28.2%. With O=C(NCc1ccccn1)C1CC(=O)N(C2CCCC2)C1 (stereo not drawn) the “hERG current change (%, negative = inhibition) at 10uM” value was 9.62%. COc1cc(/C=N/NC(=O)C2CCN(CC(O)COCc3ccccc3)CC2)ccc1O (stereo not drawn) was tested, and the “hERG current change (%, negative = inhibition) at 10uM” value was -78.1%. O=c1cc(CSc2ccc(Cl)cc2)nc(-c2ccncc2)[nH]1 was tested, and the “hERG current change (%, negative = inhibition) at 10uM” value was 1.72%. With COc1cccc(CC2(CO)CCN(Cc3cn(C)nc3C)CC2)c1 the “hERG current change (%, negative = inhibition) at 10uM” value was 18.3%. In the case of COc1ccc(C=NCCC2(O)CC(C)N(C)CC2C)cc1 (stereo not drawn), the “hERG current change (%, negative = inhibition) at 10uM” value is reported as 8.31%. For CCc1ccc2nc(N=C(N)N)nc(C)c2c1, the “hERG current change (%, negative = inhibition) at 10uM” value was -14.3%. With C=CCN1C(=O)NC(=O)C(CCc2ccncc2)(CCc2ccncc2)C1=O the “hERG current change (%, negative = inhibition) at 10uM” value was -41.8%. CC1=NN(C(N)=S)C(=O)C1N=Nc1ccccc1C(=O)O (stereo not drawn) was tested, and the “hERG current change (%, negative = inhibition) at 10uM” value was 22.1%. With CCC(C)(C)n1nnnc1C(c1ccc2ncccc2c1)N1CCN(c2ccc(O)cc2)CC1 (stereo not drawn) the “hERG current change (%, negative = inhibition) at 10uM” value was -31.7%. With Cc1cc2nnc(SCC(=O)Nc3cccc(S(=O)(=O)N4CCOCC4)c3)n2c2ccccc12 the “hERG current change (%, negative = inhibition) at 10uM” value was -14.4%. In the case of CCOc1cccc2sc(Cl)nc12, the “hERG current change (%, negative = inhibition) at 10uM” value is reported as 13.7%. For Cc1c(C)n(C)c2ccc(C(=O)NCCCN3CCN(C)CC3)cc12, the “hERG current change (%, negative = inhibition) at 10uM” value was 14.9%. CCOC(=O)N/N=C(\C)c1cccs1 was tested, and the “hERG current change (%, negative = inhibition) at 10uM” value was 20.2%. In the case of Fc1ccccc1COc1ccc(/C=N/n2cnnc2)cc1, the “hERG current change (%, negative = inhibition) at 10uM” value is reported as -12.2%. Cc1ccc(NC(=O)c2sc3ccccc3c2Cl)nc1 was tested, and the “hERG current change (%, negative = inhibition) at 10uM” value was 8.87%. COc1cccc(NC(=O)N(CCN(C)C)C(C)c2cccnc2)c1 (stereo not drawn) was tested, and the “hERG current change (%, negative = inhibition) at 10uM” value was -20.7%. With CNCc1c(OCc2ccc(F)cc2)ccc2ccccc12.Cl the “hERG current change (%, negative = inhibition) at 10uM” value was -49.1%. In the case of CC(C)=CCCC(C)CN1CCC(N2CCC(C(=O)N3CCOCC3)CC2)CC1 (stereo not drawn), the “hERG current change (%, negative = inhibition) at 10uM” value is reported as -60.4%. In the case of Cc1ccc(NC(=O)NCCN2CCCCC2)cc1, the “hERG current change (%, negative = inhibition) at 10uM” value is reported as -11%. In the case of CC(C)n1c(N2CCN(S(=O)(=O)c3cccc([N+](=O)[O-])c3)CC2)nc2ccccc21, the “hERG current change (%, negative = inhibition) at 10uM” value is reported as -71%. CC1CCCN(c2nc(NCc3ccco3)nc(N)c2[N+](=O)[O-])C1 (stereo not drawn) was tested, and the “hERG current change (%, negative = inhibition) at 10uM” value was -54.3%.
